KDM4E inh – blocks human JMJD2E demethylase activity; B2RXH2; Potency, µM (doses to about 57.1 µM), for the others: at the top dose activity change, negative = inhibition, actives largely listed as inhibitors; JMJD2E catalytic domain, FDH-coupled NADH fluorescence (FDH is formaldehyde dehydrogenase); hit rate 1.6% among 230,000; active = well fitted inhibition curve with a large enough effect, not every such curve was filed as active; inconclusive = small, poorly fitted or top-dose-only effect, or another doubt; inactive = no such curve, though single readings can be large or run the other way;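 also: potency is read from the fitted curve at half-maximal effect; 0% = wells with enzyme and -100% = buffer wells without enzyme; nearly all actives have a fitted effect of over 50% in size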
Target sequence (B2RXH2 1-337 limits assumed): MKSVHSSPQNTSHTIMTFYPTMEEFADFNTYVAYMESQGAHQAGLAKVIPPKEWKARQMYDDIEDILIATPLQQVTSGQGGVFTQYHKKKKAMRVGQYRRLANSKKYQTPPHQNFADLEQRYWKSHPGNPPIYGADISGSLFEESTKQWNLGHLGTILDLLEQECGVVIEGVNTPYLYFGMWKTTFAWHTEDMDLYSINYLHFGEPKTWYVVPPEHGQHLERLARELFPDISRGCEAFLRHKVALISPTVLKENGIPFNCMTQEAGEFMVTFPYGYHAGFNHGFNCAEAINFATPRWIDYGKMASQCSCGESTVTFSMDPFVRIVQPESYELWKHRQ
Sfp inh – blocks B. subtilis Sfp PPTase activity. Q9F4F7. Biochemical Sfp PPTase activity, qHTS. Potency, µM, without a hit: largest response in the series, negative = inhibition, hits mostly inhibitors. hit rate 3.5% among 310,000. AID 1490;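 also: the enzyme is Sfp with the accession as filed and its product quenches rhodamine fluorescence; potency is read from the fitted curve at half-maximal effect; 0% = enzyme reaction without inhibitor and -100% = no enzyme wells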
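Buffer: 50 mM Hepes-Na pH 7.6, 10 mM MgCl2, 0.01% Nonidet P-40, 0.01% BSA. Enzyme 15 nM, pre-exposed to compound 15 min; substrates then added and fluorescence change tracked over 30 min.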
Coupling enz – coupling enzyme interference in Giardia aldolase counter-screen; coupling enzyme system counterscreen, AmpLite Red fluorescence; activity change, negative = inhibition, % at 58.2 µM, hits read low; hit rate 0.67% among 290,000; AID 2472; in the data active = activity change below about -30%
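Counterscreen lacking aldolase: glyceraldehyde-3-phosphate coupling-enzyme reagent preincubated 10 min at RT with compound (at 57.5 uM final), then substrate/coupling system with AmpLite Red added; fluorescence read at 525/598 nm after 20 min RT.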
Tau FP inhib – tau fibrillization inhibition (FP) | P10636 | K18 P301L tau heparin fibrillization, Alexa594 FP, 6 h | Potency, µM (top dose mostly 57.7 µM), inactives show at the top dose activity, negative = inhibition, usual class: inhibitors | hit rate 0.39% among 280,000; also: potency is read from the fitted curve at half-maximal effect; nearly all actives have a fitted effect of over 55% in size
Target sequence (P10636 561-689 P618L limits assumed): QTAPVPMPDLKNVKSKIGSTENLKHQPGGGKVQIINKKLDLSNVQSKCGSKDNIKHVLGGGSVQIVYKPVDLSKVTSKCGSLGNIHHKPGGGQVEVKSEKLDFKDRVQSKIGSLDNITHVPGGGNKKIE
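Human K18 P301L fragment (15 uM unlabeled plus 0.24 uM Alexa 594-labeled) in 100 mM sodium acetate pH 7 with compound, aggregation induced by 20 uM heparin for 6 hr at 37 C. ThT (30 uM) added for 1 hr, then Alexa 594 FP read.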
Tau fluor counter – counter-screen for tau fibril formation inhibitors. hit rate 0.93% among 280,000. Potency, µM (highest dose often 57.7 µM), inactives show top-dose activity change, negative = decrease. tau K18 P301L Alexa594 fluorescence, heparin fibrillization; also: potency is read from the fitted curve at half-maximal effect; nearly all actives have a fitted effect of over 55% in size
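Human tau K18 P301L (15 uM unlabeled, 0.24 uM Alexa 594-labeled) in 100 mM sodium acetate pH 7 with 20 uM heparin, 6 hr at 37 C. ThT 30 uM added, 1 hr ambient; Alexa 594 FP and total fluorescence read at 555/632 nm.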
Tau fibril ThT – tau fibrillization inhibition (ThT binding); recombinant tau K18 P301L, heparin-induced fibrillization, ThT fluorescence; Potency, µM (titrated, usually from 57.4 µM), inactives show top-dose activity, negative = inhibition, hits mostly inhibitors; hit rate 2.1% among 270,000; AID 1460; also: potency is read from the fitted curve at half-maximal effect; nearly all actives have a fitted effect of over 55% in size
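Using a mix of unlabeled (15 uM) and Alexa 594-labeled (0.24 uM) tau K18 P301L, heparin-triggered fibrillization over 6 hr at 37 C was scored by ThT fluorescence.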
* hit, by the source's call; ? = inconclusive; . = no result given; ! = not confirmed by another sample; [ ] = dose if it differs, or a comment. Sampled rows, rich in hits. Any-hit rate of the full collection: about 5.3%. Unless noted, calls follow the shape of the dose curve; as a rule, active = well fitted curve in the direction sought with a large enough effect; inconclusive = small, poorly fitted or top-dose-only effect, or another doubt; inactive = no such curve, though single readings can be large; an effect the other way counts as inactive or inconclusive. Unless noted, % is scaled to controls: 0 for no effect and ±100 for the full control effect.

SMILES | KDM4E inh | Sfp inh | Coupling enz | Tau FP inhib | Tau fluor counter | Tau fibril ThT
Nc1ccc(N2CCCCC2)c2nonc12 | -3.0% | ? | -53.2* | ? | ? | 8.91µM*
Cc1cc(=O)c2c(O)cc(O)c(C)c2o1 | -23.6% | -12.3% | -17.4 | ? | 28.2µM*[quencher] | 25.1µM*
CC(=O)OC[C@@]1(O)C[C@]23CCC4c5ccoc5CC[C@@]4(C)C2CCC1C3 (stereo not given in full) | -5.2% | 20.2% | -0.6 | -3.8% | -4.6% | -5.8%
S=C(NNC(=S)Nc1ccccc1)Nc1ccccc1 | . | 50.1µM* | 3.3 | . | . | .
COc1ccc(-c2cc(=O)n(CCC#N)[nH]2)cc1 | 1.78µM* | 6.4% | -2.9 | 0.6% | -10.6% | ?
C=CCn1c(C)cc(C(=O)COC(=O)c2ccc(N)c([N+](=O)[O-])c2)c1C | -9.2% | 7.1% | -0.8 | -9.1% | 25.1µM*[quencher] | ?
COc1ccccc1-c1ccc2ncnc(N(C)C)c2c1 | 2.4% | -2.8% | -6.0 | -2.3% | -3.5% | -2.2%
Cc1n[nH]c(=S)n1/N=C/c1c(O)ccc2ccccc12 | . | 63.1µM* | 0.1 | . | . | .
S=C(Nc1ccc2c(c1)OCCO2)Nc1ccc2c(c1)OCO2 | -10.3% | -12.8% | -8.5 | -6.9% | -27.7% | ?
N#C/C(=C\c1ccncc1)C(N)=O | ? | 21.4% | 3.5 | 2.9% | 7.3% | 1.1%
Nc1c(N2CCCC2)cc(Cl)c2nonc12 | ? | -22.4% | -33.6* | ? | -24.1% | 2.82µM*
CO[C@@H]1COC(=O)CC=C[C@@H](C)[C@@H]2C=C[C@@H](O)[C@@H](COC(=O)C/C=C\[C@H]1C)O2 | . | 16.6% | -0.5 | -2.8%[11.6 µM] | 0.0%[11.6 µM] | -0.9%[11.5 µM]
COc1ccc(OC2C(O)COC2/C=C/C#Cc2ccc(F)cc2F)cc1 (stereo not given) | . | 7.6% | 1.3 | -0.3%[11.6 µM] | -19.3%[11.6 µM] | -15.5%[11.5 µM]
COCCn1c(=O)c(-c2cn(C)c3ccccc23)nc2cnc(Oc3cccc(Cl)c3)nc21 | . | 9.4% | 2.9 | . | . | .
CC(=O)Nc1ccc(Nc2nc(C)c([N+](=O)[O-])c(Nc3ccccc3)n2)cc1 | 3.4% | -3.6% | 3.2 | 18.2% | ? | 8.91µM*
Cc1nc2cnc(Nc3ccccc3)nc2n(CCc2ccccc2)c1=O | . | -11.4% | 5.5 | . | . | .
CCOC(=O)c1c(NC(=O)CSc2c[nH]c3ccccc23)sc2c1CCC2 | -7.7% | 4.9% | -2.2 | ? | 10µM*[quencher] | -6.8%
CC(=O)c1c(C)oc2c1C(=O)c1ccccc1C2=O | 6.2% | 4.0% | -41.3* | 4.4% | -11.4% | ?
CCOC(=O)c1cccc(NC(=O)/C=C/c2ccc3c(c2)OCO3)c1 | ? | 79.4µM* | -1.7 | ? | ? | 15.0%
O=C(CSc1ccc([N+](=O)[O-])cn1)Nc1ccc2c(c1)OCCO2 | -12.4% | -5.5% | -5.0 | -3.1% | -16.7% | ?
O=C(Oc1oc(-c2ccco2)nc1C=Nc1ccccc1)c1ccco1 | -0.6% | 11.2µM* | 0.4 | ? | -15.6% | ?
Cc1ccc(CNC(=O)c2ccc3c(=O)n(CC4CCCO4)c(=S)[nH]c3c2)cc1 (stereo not given) | -0.2% | 0.4% | 0.1 | 0.1% | -9.9% | -8.9%
O=C(CCN1C(=O)/C(=C\c2ccco2)SC1=S)Nc1ccc(C(=O)O)c(O)c1 | . | 44.7µM* | -9.0 | . | . | .
Cc1cc(=O)oc2cc(NC(=O)[C@H](CCCCN)NC(=O)[C@H](CC3CCCCC3)NC(=O)OCC3c4ccccc4-c4ccccc43)ccc12 | . | ? | -1.7 | . | . | .
NC(C(=O)O)c1cc(O)cc(O)c1 (stereo not given) | . | ? | . | 7.7% | -4.0% | 4.9%
SMILES | KDM4E inh | Sfp inh | Coupling enz | Tau FP inhib | Tau fluor counter | Tau fibril ThT
COc1ccccc1C1CC(c2cccs2)=NN1C(=O)CCC(=O)O (stereo not given) | . | 37.0% | 8.0 | . | . | .
Nc1nc(-c2ccc(Br)s2)c(Br)s1 | -4.9% | 35.5µM* | 1.9 | -0.9% | 14.1µM*[quencher] | ?
COc1ccc(C2CC(c3cccs3)=NN2c2nc(-c3ccccc3)cs2)cc1OC (stereo not given) | -29.8% | 44.7µM* | 0.8 | 11.7% | -27.1% | -1.9%
O=C(c1ccco1)N1N=C(c2cccs2)CC1c1ccc(F)cc1 (stereo not given) | ? | 56.2µM* | 0.1 | -5.2% | -5.7% | -2.0%
CCSc1nnc(NC(=O)CSc2nc3c(cc2C#N)CCCC3)s1 | ? | ? | -1.0 | 3.3% | ? | 2.82µM*
Cc1ccc(CN2C(=O)N/C(=C\c3cccn3-c3cccc(C(=O)O)c3)C2=O)cc1 | 0.2% | 50.1µM* | 14.3 | -0.2% | -5.7% | 1.0%
O=C(NC(=S)Nc1ccccc1)c1csnn1 | -19.0% | 50.1µM* | 0.6 | ? | -12.0% | 10µM*
CCNc1ccc(Br)cc(C(=O)/C=C/c2ccc(Cl)cc2Cl)c1=O | -17.5% | 22.4µM* | -11.8 | -15.1% | -29.0% | 15.8µM*
Cc1ccc(S(=O)(=O)c2c(N)n(CCCN(C)C)c3nc4ccccc4nc23)cc1 | ? | 3.9% | 2.6 | -8.2% | -18.9% | 3.5%
COC(=O)CCC(=O)OC1(C)C(=O)C=C2C=C(C3CC3)N(CCCCO)C=C2C1=O (stereo not given) | 20µM*! | 2.1% | -39.5*! | 4.2%[11.6 µM] | -2.7%[11.6 µM] | -5.8%[11.5 µM]
COC(=O)C1=C(N)OC2=C(C(=O)CCC2)C1c1cccs1 (stereo not given) | 3.5% | 0.4% | -14.7 | 7.1% | 0.4% | -2.6%
CC(C)N1CCN(c2ccc(OC[C@@H]3CO[C@@](Cn4cncn4)(c4ccc(Cl)cc4Cl)O3)cc2)CC1 | 1.7%[25.5 µM] | 15.2% | 2.3 | . | . | .
CCCCCC(=O)Nc1nc(C)c(-c2csc(Nc3ccccc3OC)n2)s1 | -8.6% | -11.5% | -3.7 | ? | 11.2µM*[quencher] | ?
CN(C)c1ccc(C(=O)/C=C/c2ccccc2)cc1 | -5.7% | -27.6% | -1.4 | 8.4% | -25.9% | ?
C=CCn1c(C)cc(C(=O)COC(=O)c2ccc3c(c2)NC(=O)CS3)c1C | -12.9% | 56.2µM* | -3.3 | ? | -19.9% | ?
COc1cccc(C(=O)N2CCN(Cc3cccc(F)c3)CC2)c1 | ? | 50.1µM* | 1.9 | 3.0% | -4.3% | -10.5%
O=C(Cn1cc(SCc2ccc(Cl)cc2)c2ccccc21)N1CCCC1 | . | . | . | -3.9% | -21.0% | ?
CC(NC(=O)/C(=C\c1cccc([N+](=O)[O-])c1)NC(=O)c1ccco1)C(=O)O (stereo not given) | -7.5% | 79.4µM* | 2.4 | -9.1% | -17.0% | ?
COc1ccc(S(=O)(=O)N2CCN(C3CCCCCCC3)CC2)cc1 | ? | 39.8µM*! | 2.5 | 4.3% | -3.6% | 3.7%
O=c1c2ccccc2nc(N/N=C/c2ccc(O)cc2)n1O | ? | 35.5µM* | -1.4 | -1.7% | -20.7% | ?
